# Most compounds without a hit are left out; they make up all but 12% or so of the library.
# Sfp inh: blocks B. subtilis Sfp PPTase activity | Q9F4F7 | Biochemical Sfp PPTase activity, qHTS | Potency, µM, without a hit: largest response in the series, negative = inhibition, hits mostly inhibitors | 3.5% of 310,000 active;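 also: the enzyme is Sfp with the accession as filed and its product quenches rhodamine fluorescence; 0% = enzyme reaction without inhibitor and -100% = no enzyme wells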
#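 Compounds were incubated with enzyme (final 15 nM) for 15 min at room temperature before substrate addition started the reaction. Fluorescence at 525 nm excitation, 598 nm emission was recorded immediately and after 30 minutes.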
# L3MBTL1 inh: L3MBTL1 (human) inhibition; AlphaScreen L3MBTL1–H3K9me1 peptide binding; Potency, µM (titrated, usually from 57.1 µM), for the others: top-dose activity, negative = inhibition, actives largely listed as inhibitors; AID 485360; 0.66% of 230,000 active; Q9Y468; also: % is scaled to controls: 0 for no effect and ±100 for the full control effect; nearly all actives have a fitted effect of over 60% in size
# Target sequence (Q9Y468 whole entry, looked up): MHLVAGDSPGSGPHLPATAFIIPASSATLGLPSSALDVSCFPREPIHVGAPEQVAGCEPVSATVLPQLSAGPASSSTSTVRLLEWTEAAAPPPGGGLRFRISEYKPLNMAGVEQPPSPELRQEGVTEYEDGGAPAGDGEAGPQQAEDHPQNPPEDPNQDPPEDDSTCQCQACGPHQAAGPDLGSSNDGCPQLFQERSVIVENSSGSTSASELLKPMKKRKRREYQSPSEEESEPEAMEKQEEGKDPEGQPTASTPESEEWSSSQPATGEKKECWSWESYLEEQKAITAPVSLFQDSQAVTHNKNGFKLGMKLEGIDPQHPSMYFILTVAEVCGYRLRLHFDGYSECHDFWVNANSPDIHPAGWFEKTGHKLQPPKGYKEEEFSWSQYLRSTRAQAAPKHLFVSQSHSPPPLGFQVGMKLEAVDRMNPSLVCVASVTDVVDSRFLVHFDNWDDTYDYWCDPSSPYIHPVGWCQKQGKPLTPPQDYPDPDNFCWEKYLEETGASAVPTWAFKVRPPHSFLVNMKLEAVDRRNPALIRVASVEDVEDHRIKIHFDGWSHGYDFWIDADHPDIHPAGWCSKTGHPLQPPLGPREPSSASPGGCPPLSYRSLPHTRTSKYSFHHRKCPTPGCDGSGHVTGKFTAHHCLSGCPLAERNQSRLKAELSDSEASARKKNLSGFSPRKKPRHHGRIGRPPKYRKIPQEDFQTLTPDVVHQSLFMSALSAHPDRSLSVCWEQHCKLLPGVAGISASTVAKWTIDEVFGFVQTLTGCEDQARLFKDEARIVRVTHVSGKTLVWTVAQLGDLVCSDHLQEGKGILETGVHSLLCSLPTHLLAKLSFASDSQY
#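 Read-out is AlphaScreen signal from streptavidin donor and nickel chelate acceptor beads (10 ug/mL final each) bridging L3MBTL1 (50 nM) and biotinylated K9-monomethylated H3(1-15) peptide (75 nM), after 30 min compound exposure at room temperature.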
# BAZ2B inh: inhibitors of human BAZ2B bromodomain | Q9UIF8 | AlphaScreen BAZ2B-H3K14Ac peptide displacement | Potency, µM (highest dose often 114 µM), without a hit: at the top dose activity change, negative = inhibition, usual class: inhibitors | 4.4% of 360,000 active; also: % is scaled to controls: 0 for no effect and ±100 for the full control effect; nearly all actives have a fitted effect of over 60% in size
#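 Compounds, titrated to a top concentration of 110 uM, were incubated 30 min at room temperature with preformed BAZ2B/acetyl-K14 H3 peptide complex (50 nM each). Proximity signal was measured by AlphaScreen after 20 min with beads.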
# HP1b binding inh: inhibitors of HP1-beta chromodomain binding to methylated histone tails | P83916 | AlphaScreen HP1-beta / biotin-H3K9me3 peptide binding | Potency, µM (series often up to 114 µM), for inactives: at the top dose activity change, negative = inhibition, hits mostly inhibitors | 0.56% of 390,000 active; also: nearly all actives have a fitted effect of over 70% in size
#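 Compound inhibition of the preformed complex between 50 nM HP1-beta and 50 nM biotinylated H3K9me3 peptide was read by AlphaScreen. Buffer was PBS pH 7.4 with 0.01% Tween-20. Incubations ran 30 min at room temperature, with 10 ug/mL donor/acceptor beads.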
# JMJD2A Tudor: inhibitors of human JMJD2A Tudor domain; AlphaScreen JMJD2A-Tudor / H3K4me3 peptide binding; Potency, µM (titrated, usually from 114 µM), for the others: at the top dose activity change, negative = inhibition, usual class: inhibitors; 4.4% of 390,000 active; AID 504339; also: % is scaled to controls: 0 for no effect and ±100 for the full control effect; nearly all actives have a fitted effect of over 50% in size
# G9a inh: inhibitors of human histone lysine methyltransferase G9a; G9a H3K9 monomethylation, AlphaScreen, 2 h; Potency, µM (series often up to 102 µM), for the others: top-dose activity, negative = inhibition, hits mostly inhibitors; 8.8% of 350,000 active; AID 504332; also: % is scaled to controls: 0 for no effect and ±100 for the full control effect; nearly all actives have a fitted effect of over 75% in size
#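 AlphaScreen read-out: biotin-H3K9 peptide (500 nM) methylation by 20 nM enzyme with 20 uM SAM, 2 h at room temperature after 15 min compound preincubation; anti-monomethyl H3K9 antibody plus donor/acceptor beads, 10 min dark.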
# * = called active by the depositor; ? = inconclusive; . = not tested or not shown; [ ] = remark or other dose. Calls follow the shape of the dose curve; as a rule, active = well fitted curve in the direction sought with a large enough effect; inconclusive = small, poorly fitted or top-dose-only effect, or another doubt; inactive = no such curve, though single readings can be large; an effect the other way counts as inactive or inconclusive. Potency is read from the fitted curve at half-maximal effect.
SMILES,Sfp inh,L3MBTL1 inh,BAZ2B inh,HP1b binding inh,JMJD2A Tudor,G9a inh
O=C1C(=Cc2cccs2)C(=O)c2ccccc21,6%,-25%,-30%,-5%,-31%,-45%[59 µM]
CCOc1ccc(NC(C(=O)Nc2cccc(C(C)=O)c2)c2ccccc2)cc1 (configuration not stated),9%,?,40µM*,-37%,?,45µM*
CSc1cccc(NC(=O)c2[nH]c(C)c(C(C)=O)c2C)c1,-6%,.,50µM*,?,-19%,?
Cc1ccc(OC(=O)CSc2nnc(CNC(=O)c3ccccc3)o2)cc1,.,.,5%,39%,-11%,?
Cc1sc(NC(=O)/C=C/C(=O)O)c(C(N)=O)c1-c1ccc(C(C)(C)C)cc1,-55%,5%,-26%,-28%,-32%,?
CC(=O)Nc1cccc2ncccc12,22%,9%,-2%,14%,-19%,11%[59 µM]
Cc1ccc(-c2[nH]nc3c2C(C)C(C#N)=C(N)O3)cc1 (configuration not stated),6%,0%,-8%,10%,-24%,19%[59 µM]
COc1cccc(CNc2ccc(S(N)(=O)=O)cc2)c1OC,12%,3%,1%,25%,-7%,14%[12.7 µM]
Cc1cc(C)c(C)c(OCCN2CC(C)OC(C)C2)c1 (configuration not stated),45µM*,3%,32µM*,?,5.6µM*,1.8µM*
COc1cccc2sc(N(CCCN(C)C)C(=O)COc3ccc(Cl)cc3)nc12,-26%,.,.,26%,-20%,79µM*
CCOC(=O)CCC(=O)NCc1ccc2c(c1)cc(C)n2C,79µM*,-4%,-15%,28%,-19%,8%[0.0925 µM]
CCOc1ccc(/C(O)=C2/C(=O)C(=O)N(CCOCCO)C2c2cccnc2)cc1 (configuration not stated),22%,1%,-7%,12%,79µM*,.
CCOc1ccc(C2NCCc3cc(OC)c(OC)cc32)cc1OC (configuration not stated),15%,.,3%,44%,-10%,-14%
CCC(NC(=O)CCc1c(C)c2cc3c(C)c(C)oc3cc2oc1=O)C(=O)N[C@@H](Cc1ccccc1)C(=O)O (some centres not stated),6%,7%,50µM*,3%,?,?
O=C(NNC(=O)c1ccc(NC(=O)c2ccccc2)cc1)Nc1ccccc1,-3%,-3%,71µM*,15%,?,?
COc1cc(OC)c(Nc2nc3ccccc3c3nncn23)cc1Cl,.,.,2%,27%,-15%,-3%[59 µM]
Cc1cc(C(=O)Nc2ccc(C(C)C)cc2)c2c(C)nn(-c3ccccc3)c2n1,.,.,14%[57.1 µM],58%,3%,2%[59 µM]
S=c1[nH]nc(-c2ccccn2)n1/N=C/c1ccc(-c2ccccc2Cl)o1,-6%,.,25µM*,?,28µM*,1.1µM*
Fc1ccccc1N1CCN(C(c2ccncc2)c2nnnn2C2CCCC2)CC1 (configuration not stated),-2%,-1%,0%,41%,-18%,32µM*
O=C1CCCN1CCCNC(=S)Nc1ccc(Cl)cc1Cl,11%,4%,-2%,33%,-15%,3%
S=C(Nc1ccc(Oc2ccccc2)cc1)NC1CCCCC1,-5%,-12%,-7%,16%,-16%,-4%[59 µM]
C[C@H]1CCC(=O)N([C@H](COc2ccccc2)Cc2ccccc2)CC1,-14%,-1%,9%,76%,4%,32µM*
O=C(NC1CCCCC1)Sc1ccc(Cl)cc1,28µM*,.,57%,69%,110%,?
Cc1ccc(C(=O)N2CCC(C)CC2)cc1C,14%,3%,2%,18%,-2%,?
CC1CCCCN1CC(=O)Nc1ccc(N2CCCCCC2)cc1 (configuration not stated),45µM*,?,11µM*,22µM*,1.4µM*,3.2µM*
SMILES,Sfp inh,L3MBTL1 inh,BAZ2B inh,HP1b binding inh,JMJD2A Tudor,G9a inh
Oc1cc(NCc2cccnc2)ccc1-c1nc2ccccc2o1,1%,-8%,-2%,39%,-1%,26%[12.7 µM]
COc1cccc(N2CCN(C(=O)c3cccn3-c3nnc(N4CCCC4)s3)CC2)c1,.,.,?,13%,-21%,-2%[59 µM]
Cc1cc(C)nc(/N=c2/ssnc2Cl)c1,20µM*,1%,.,-16%,-19%,6.3µM*
COc1cc(N=Nc2ccc(C(=O)N(C)C)cc2)c(C)cc1N,.,.,.,20µM*,3.5µM*,.
Clc1ccc(-c2nnc3sc(-c4ccco4)nn23)c(Cl)c1,13%,.,3%,.,.,-27%[12.7 µM]
Cc1cc(=S)[nH]c2ccccc12,?,3%,-25%,17%,-30%,2.8µM*
CCCCCCSc1nnc(-c2cnn(-c3ccccc3)c2-n2cccc2)n1C,-13%,.,-29%,9%,-17%,40µM*
COc1ccc(OC)c(/C=C2\SC(=S)N(C(C(=O)O)c3ccccc3)C2=O)c1 (configuration not stated),56µM*,-23%,-33%,6%,-28%,.
Cc1cccc(OCCOCCN2CCNCC2)c1C,19%,6%,-27%,9%,-19%[57.1 µM],-14%[59 µM]
O=C1[C@H]2[C@H]3[C@H](O)[C@H](O)C/C(=N/OCc4ccccc4)[C@@H]3CC[C@@H]2C(=O)N1c1cccc(Oc2ccccc2)c1,9%,.,.,.,.,.
O=C(CCS(=O)(=O)Cc1ccccc1)Nc1nncs1,12%,.,3%,10%,-1%,45µM*
O=C1Nc2ccccc2/C1=C/c1ccc([N+](=O)[O-])cc1,5%,.,-11%,31%,-1%,-4%
Cc1[nH]c2ccc(F)cc2c1CCN(Cc1cccnc1)C(=S)NC(C)(C)C,10%,.,-37%,32%,-36%,-15%
CC(C)CCNC(=O)C(=O)Nc1c2c(nn1-c1ccc(Cl)cc1)CSC2,.,.,0%,28%,-6%,28%[59 µM]
CCOc1ccc(N2CC(NC(=O)c3ccco3)CC2=O)cc1 (configuration not stated),.,.,4%,23%,4%,21%[59 µM]
COc1ccc(NC(=O)N2CCc3c(sc4c3CCCC4)C2c2ccc(F)cc2)cc1 (configuration not stated),.,.,?,-4%,-30%,?
O=C(CCS(=O)(=O)c1ccc(Br)cc1)NCc1cccs1,2%,.,50µM*,50µM*,35µM*,?
